Where “and” joins values, the source holds several entries; their conditions need not be identical. Identical values can stand only once. Records with an inconclusive call do not appear. Where a structure was tested more than once in an assay, its records may differ in their call. Calls of active or inactive are those of the source. Rule for the calls, unless noted: active = hit-call score of the fitted dose curve at least 0.9, where 1 is the maximum; inactive = score below 0.9.
What was measured:
[1] = CCTE_Harrill_HTTr_Viability_MCF7: CCTE's 6-hour Cell Viability Assessment for the High-Throughput Transcriptomics (HTTr) Platform, in MCF-7 cells cultured in DMEM + 10% fetal bovine serum, Harrill Lab (AID 2284010)
In short: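 MCF-7 cells in DMEM + 10% FBS, 384-well, exposed 6 h to an eight-point dilution series. Membrane integrity scored by high-content imaging of propidium iodide exclusion; bidirectional fit versus DMSO.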

[2] = CCTE_Harrill_HTTr_Apoptosis_MCF7: CCTE's 6-hour Apoptosis Assessment for the High-Throughput Transcriptomics (HTTr) Platform, in MCF-7 cells cultured in DMEM + 10% fetal bovine serum, Harrill Lab (AID 2284011)
In short: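 Apoptosis in MCF-7 cells grown in DMEM with 10% fetal bovine serum was scored after a six hour exposure by high content imaging of caspase-3/7 activation (CellEvent Caspase 3/7 Green), with DMSO serving as negative control and baseline.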

[3] = CCTE_Harrill_HTTr_CellCount_MCF7: CCTE's Cell Proliferation Assessment for the High-Throughput Transcriptomics (HTTr) Platform, Harrill Lab (AID 2284012; active = hit-call score of the fitted dose curve at least 0.9, where 1 is the maximum;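 note: cells exposed to compound for six hours; intended direction is loss of nuclei count meaning fewer cells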)
In short: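 MCF7 cells exposed 6 hours to an eight-point dilution series; Hoechst-stained nuclei counted by high-content imaging. Bidirectional curve fitting against DMSO baseline.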

[4] = CCTE_Simmons_MITO_basal_resp_rate: CCTE's HepG2 Seahorse XF Respirometric Screening Assay at Basal Respiratory State, Simmons Lab (AID 2284001); settings: actives raise or lower the signal
In short: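 HepG2 respirometry; 7-pt titration 125 nM–100 uM final; kinetic OCR at 6 min intervals for 72 min; n=3 biological, technical singles; DMSO baseline, gain or loss fit; fenpyroximate (decrease) and 2,4-DNP (increase) controls.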

[5] = CCTE_Simmons_MITO_max_resp_rate: CCTE's HepG2 Seahorse XF Respirometric Screening Assay at Maximal Respiratory State [uncoupled], Simmons Lab (AID 2284002); settings: actives raise or lower the signal
In short: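 Uncoupled (FCCP) respiration of HepG2 cells served as the endpoint, with measurements at 6-minute intervals across a 72-minute run and compounds dosed at 7 concentrations up to 100 uM final.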

[6] = CCTE_Simmons_MITO_inhib_resp_rate: CCTE's HepG2 Seahorse XF Respirometric Screening Assay at Inhibited Respiratory State [full ETC block], Simmons Lab (AID 2284006); settings: actives raise or lower the signal
In short: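 HepG2 oxygen consumption was measured by Seahorse XF after compound, FCCP, then rotenone/antimycin A injections. Seven concentrations from 125 nM to 100 uM (final) were tested, with 6-min kinetic reads over 72 minutes. Inhibited-state OCR was fitted bidirectionally against DMSO.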

[7] = CCTE_Shafer_MEA_acute_spike_number: CCTE's Neural Acute Assay for Total Number of Spikes, Shafer Lab (AID 2284008);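 for AC50: curve fitted for decrease in spike count so AC50 reflects inhibitors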
In short: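 Using an adaptive detector set to 8x rms noise, spikes were counted in 40-min windows before and after compound addition (0.03-40 uM) to rat cortical networks at 37 C; the well-level change from baseline was analysed relative to DMSO.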

[8] = CCTE_Shafer_MEA_acute_firing_rate_mean: CCTE's Neural Acute Assay for Mean Firing Rate, Shafer Lab (AID 2284009);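 note: analyzed for loss of signal so actives lower firing rate relative to DMSO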
In short: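 Percent change in well-mean firing rate was derived from extracellular spikes detected at 8x rms noise (300-5000 Hz band-pass) before and after a 40-min compound exposure. Cultures were primary rat cortical neurons, tested at 0.03-40 uM.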

[9] = CCTE_Shafer_MEA_acute_burst_number: CCTE's Neural Acute Assay for Single-Electrode Bursts, Shafer Lab (AID 2284013)
In short: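 Spontaneous network activity of primary rat cortical neurons was recorded extracellularly on microelectrode arrays at 37 C, with 40-min periods before and during exposure to 0.03-40 uM compound on DIV 13 or 15.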

[10] = CCTE_Shafer_MEA_acute_burst_duration_mean: CCTE's Neural Acute Assay for Mean Burst Duration, Shafer Lab (AID 2284014);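 note: hits are decreases in mean burst duration relative to DMSO controls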
In short: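 Read-out is the per-well percent change in mean burst duration (first to last spike within a single-electrode burst) between 40-min recordings before and after compound. Cultures were primary rat cortical neurons on MEAs, dosed at 0.03-40 uM on DIV 13 or 15.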

[11] = CCTE_Shafer_MEA_acute_per_burst_spike_number_mean: CCTE's Neural Acute Assay for Average Number of Spikes Per Burst, Shafer Lab (AID 2284015);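 note: hits are decreases in mean spikes per burst versus baseline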
In short: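 Read-out: percent change in mean spikes per burst, each well's post-exposure 40-min recording versus its own 40-min baseline. Rat cortical cultures, DIV 13 or 15, compounds 0.03-40 uM; DMSO is negative control, loss-of-signal fitting.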

Structure (SMILES): O=C(Nc1ccccc1)Nc1cnns1
- outcome [1]: inactive
- outcome [2]: inactive
- outcome [3]: inactive

Structure (SMILES): COP(=S)(OC)Oc1ccc([N+](=O)[O-])cc1
- outcome [4]: inactive
- outcome [5]: inactive
- outcome [6]: inactive
- outcome [1]: inactive
- outcome [2]: inactive
- outcome [3]: inactive

Structure (SMILES): ClC1C(Cl)C(Cl)C(Cl)C(Cl)C1Cl (configuration not stated)
- AC50 [7]: 20 µM (active)
- AC50 [8]: 20 µM (active)
- outcome [1]: inactive
- outcome [2]: inactive
- outcome [3]: inactive
- outcome [9]: inactive
- AC50 [10]: 20 µM (active)
- AC50 [11]: 1.62 µM (active)

Structure (SMILES): CCOCN(C(=O)CCl)c1c(C)cccc1CC
- outcome [4]: inactive
- outcome [5]: inactive
- outcome [6]: inactive
- outcome [1]: inactive
- outcome [2]: inactive
- outcome [3]: inactive

Structure (SMILES): CNC(=O)CSP(=S)(OC)OC
- outcome [7]: inactive
- outcome [8]: inactive
- outcome [1]: inactive
- outcome [2]: inactive
- outcome [3]: inactive
- outcome [9]: inactive
- outcome [10]: inactive
- outcome [11]: inactive

Structure (SMILES): CNC(=O)Oc1cccc(N=CN(C)C)c1
- outcome [1]: inactive
- outcome [2]: inactive
- outcome [3]: inactive

Structure (SMILES): CC(C)(C)C(O)/C(=C\c1ccc(Cl)cc1Cl)n1cncn1 (configuration not stated)
- AC50 [4]: 15.8 µM (active)
- AC50 [5]: 21.1 µM (active)
- outcome [6]: inactive
- outcome [1]: inactive
- outcome [2]: inactive
- outcome [3]: inactive

Structure (SMILES): O=C1c2ccccc2C(=O)N1SC(Cl)(Cl)Cl
- outcome [7]: inactive
- outcome [8]: inactive
- outcome [1]: inactive
- outcome [2]: inactive
- outcome [3]: inactive
- outcome [9]: inactive
- outcome [10]: inactive
- outcome [11]: inactive

Structure (SMILES): Clc1ccccc1-c1nnc(-c2ccccc2Cl)nn1
- outcome [7]: inactive
- outcome [8]: inactive
- outcome [1]: inactive
- outcome [2]: inactive
- outcome [9]: inactive
- outcome [10]: inactive
- outcome [11]: inactive

Structure (SMILES): N#CN
- outcome [7]: inactive
- outcome [8]: inactive
- outcome [1]: inactive
- outcome [2]: inactive
- outcome [9]: inactive
- outcome [10]: inactive
- outcome [11]: inactive

Structure (SMILES): CC(C)(C)C(O)C(Oc1ccc(Cl)cc1)n1cncn1 (configuration not stated)
- outcome [1]: inactive
- outcome [2]: inactive

Structure (SMILES): CCN(CC)C(=O)SCc1ccc(Cl)cc1
- outcome [1]: inactive
- outcome [2]: inactive
- outcome [3]: inactive

Structure (SMILES): CCc1ccc(C(=O)NN(C(=O)c2cc(C)cc(C)c2)C(C)(C)C)cc1
- outcome [1]: inactive
- outcome [2]: inactive

Structure (SMILES): OCCOc1ccccc1
- outcome [1]: inactive
- outcome [2]: inactive

Structure (SMILES): COc1nn(CSP(=S)(OC)OC)c(=O)s1
- outcome [1]: inactive
- outcome [2]: inactive
- outcome [3]: inactive

Structure (SMILES): CC1(C)C(C=C(Cl)Cl)C1C(=O)OC(C#N)c1ccc(F)c(Oc2ccccc2)c1 (configuration not stated)
- AC50 [7]: 407 nM (active) and 4.51 µM (active)
- AC50 [8]: 450 nM (active) and 4.51 µM (active)
- outcome [1]: inactive
- outcome [2]: inactive
- outcome [3]: inactive
- AC50 [9]: 0.173 µM (active)
- outcome [9]: inactive
- AC50 [10]: 1.66 µM (active)
- outcome [10]: inactive
- AC50 [11]: 0.574 µM (active)
- outcome [11]: inactive

Structure (SMILES): CNC(=O)Oc1ccccc1OC(C)C
- outcome [1]: inactive
- outcome [2]: inactive
